# Measurements: article PMC5540273 (PLoS ONE, 2017)
# Several values for one entry are separate records, joined by “and”; a condition that tells them apart may be missing. Identical values can stand only once. Like-named read-outs stand apart in the source and are kept apart here.
# What was measured:
# [1] = test system: DMPK; conditions: concentration: 1 μM, replicates: in singlicate, n = 1
# [2] = test system: T1, DRAK1; conditions: concentration: 1 μM, replicates: in singlicate, n = 1
# T1 construct: gene STK17A
# [3] = test system: T2, DRAK2; conditions: n = 1
# T2 construct: gene STK17B
# [4] = test system: DYRK1A; conditions: concentration: 1 μM, replicates: in singlicate, n = 1
# [5] = test system: DYRK1B; conditions: n = 1
# [6] = test system: DYRK2; conditions: concentration: 1 μM, replicates: in singlicate, n = 1
# [7] = test system: EGFR; conditions: concentration: 1 μM, replicates: in singlicate, n = 1
# [8] = test system: EIF2AK1; conditions: concentration: 1 μM, replicates: in singlicate, n = 1
# [9] = test system: EPHA1; conditions: concentration: 1 μM, replicates: in singlicate, n = 1
# [10] = test system: EPHA2; conditions: concentration: 1 μM, replicates: in singlicate; n = 1
# [11] = concentration: 1 μM, replicates: in singlicate
# [12] = concentration: 1 μM, replicates: in singlicate, 1 µM
# 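Also: KINOMEscan kinase panel screen.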
smiles,measurement,setting,value
CSc1ccc(-c2cc3ncnc(SCC(=O)O)c3s2)cc1,%Inh,[1],0%
same,%Inh,[2],37%
same,%Inh,[3]; 1 µM,97.7%
same,%Inh,[4],0%
same,%Inh,[5]; [11],0%
same,%Inh,[6],0%
same,%Inh,[7],27%
same,%Inh,[8],12%
same,%Inh,[9],11%
same,%Inh,[10],0%
CC(C)Oc1ccc2c(-c3ccnc(Nc4ccc(N5CCN(C)CC5)cc4)n3)cnn2n1 [GW696155],%Inh,[1],74%
same,%Inh,[2],99.5%
same,%Inh,[3]; [11],94.5%
same,%Inh,[4],61%
same,%Inh,[5]; [11],61%
same,%Inh,[6],91.6%
same,%Inh,[7],50%
same,%Inh,[8],0%
same,%Inh,[9],48%
same,%Inh,[10],0%
O=c1cc(N2CCOCC2)nc2n(Cc3cccc(Cl)c3Cl)c(C3CC3)nn12 [GSK2358994],%Inh,[1],0%
same,%Inh,[2],11%
same,%Inh,[3]; [11],9%
same,%Inh,[4],2%
same,%Inh,[5]; 1 µM,0%
same,%Inh,[6],1%
same,%Inh,[7],0%
same,%Inh,[8],0%
same,%Inh,[9],7%
same,%Inh,[10],0%
[2H]C([2H])(c1cccc(C(F)(F)F)c1C)n1ccn2c(=O)nc(N3CCOCC3)cc12 [GSK2336394],%Inh,[1],0%
same,%Inh,[2],0%
same,%Inh,[3]; [11],0%
same,%Inh,[4],16%
same,%Inh,[5]; [11],0%
same,%Inh,[6],1%
same,%Inh,[7],28%
same,%Inh,[8],0%
same,%Inh,[9],12%
same,%Inh,[10],8%
c1ccc(-c2n[nH]cc2-c2ccnc3ccccc23)nc1 [GW271431],%Inh,[1],2%
same,%Inh,[2],19%
same,%Inh,[3]; [11],18%
same,%Inh,[4],17%
same,%Inh,[5]; [11],20%
same,%Inh,[6],0%
same,%Inh,[7],35%
same,%Inh,[8],14%
same,%Inh,[9],16%
same,%Inh,[10],4%
COc1ccc(Nc2nccc(N3CCC(NC(=O)Nc4cc(C)ccc4C)C3)n2)cc1 (stereo not drawn) [GSK1379741],%Inh,[1],0%
same,%Inh,[2],0%
same,%Inh,[3]; [11],0%
same,%Inh,[4],14%
same,%Inh,[5]; [11],0%
same,%Inh,[6],12%
same,%Inh,[7],33%
same,%Inh,[8],0%
same,%Inh,[9],30%
same,%Inh,[10],0%
Nc1nccc(-c2c(-c3ccc(F)cc3)ncn2C2CCN(CC(F)(F)F)CC2)n1 [SB-236560],%Inh,[1],11%
same,%Inh,[2],0%
same,%Inh,[3]; [11],1%
same,%Inh,[4],5%
same,%Inh,[5]; [11],28%
same,%Inh,[6],0%
same,%Inh,[7],29%
same,%Inh,[8],20%
same,%Inh,[9],0%
same,%Inh,[10],0%
Fc1ccc(-c2ncn(CCCN3CCOCC3)c2-c2ccccn2)cc1 [SB-211742],%Inh,[1],17%
same,%Inh,[2],0%
same,%Inh,[3]; [11],0%
same,%Inh,[4],11%
same,%Inh,[5]; [11],37%
same,%Inh,[6],5%
same,%Inh,[7],12%
same,%Inh,[8],0%
same,%Inh,[9],17%
same,%Inh,[10],31%
C[C@@H](Oc1cc(-n2cnc3ccc(NC(=O)NC(C)(C)C)cc32)sc1C(N)=O)c1ccccc1Cl [GSK346294],%Inh,[1],0%
same,%Inh,[2],0%
same,%Inh,[3]; [11],0%
same,%Inh,[4],0%
same,%Inh,[5]; [11],0%
same,%Inh,[6],15%
same,%Inh,[7],32%
same,%Inh,[8],0%
same,%Inh,[9],4%
same,%Inh,[10],0%
COC(=O)Nc1nc2cc(Oc3ccc(NC(=O)Nc4cc(F)ccc4F)cc3)ccc2[nH]1.Cl [GW701424],%Inh,[1],0%
same,%Inh,[2],2%
same,%Inh,[3]; [11],0%
same,%Inh,[4],5%
same,%Inh,[5]; [11],6%
same,%Inh,[6],0%
same,%Inh,[7],35%
same,%Inh,[8],0%
same,%Inh,[9],11%
same,%Inh,[10],63%
Cc1cccc(Cn2ccn3c(=O)cc(N4CCOCC4)nc23)c1 [GSK2297542],%Inh,[1],3%
same,%Inh,[2],1%
same,%Inh,[3]; [11],0%
same,%Inh,[4],24%
same,%Inh,[5]; [11],17%
same,%Inh,[6],12%
same,%Inh,[7],22%
same,%Inh,[8],11%
same,%Inh,[9],16%
same,%Inh,[10],15%
COc1ccc(S(=O)(=O)NC2CCN(c3cc(C)nc(Nc4cccc(C#N)c4)n3)CC2)cc1.O=C(O)C(F)(F)F [GSK1653539],%Inh,[1],0%
same,%Inh,[2],0%
same,%Inh,[3]; [11],0%
same,%Inh,[4],6%
same,%Inh,[5]; [11],39%
same,%Inh,[6],12%
same,%Inh,[7],18%
same,%Inh,[8],0%
same,%Inh,[9],0%
same,%Inh,[10],0%
CN1c2ccc(CNc3ccc(F)cc3)cc2-c2c(cnn2C)S1(=O)=O,%Inh,[1],1%
same,%Inh,[2],0%
same,%Inh,[3]; [11],0%
same,%Inh,[4],0%
same,%Inh,[5]; [11],0%
same,%Inh,[6],0%
same,%Inh,[7],0%
same,%Inh,[8],0%
same,%Inh,[9],0%
same,%Inh,[10],9%
O=c1cc(N2CCOCC2)nc2n(Cc3cccc4ccccc34)ccn12 [GSK2333389],%Inh,[1],0%
same,%Inh,[2],0%
same,%Inh,[3]; [11],0%
same,%Inh,[4],20%
same,%Inh,[5]; [11],7%
same,%Inh,[6],21%
same,%Inh,[7],0%
same,%Inh,[8],0%
same,%Inh,[9],8%
same,%Inh,[10],0%
NCCNS(=O)(=O)c1ccc(-c2ccnc3[nH]ccc23)cc1 [GSK977617],%Inh,[1]; 1 µM,98.6% and 96.7%
same,%Inh,[2]; 1 µM,98.5% and 96.6%
same,%Inh,[3]; [12],77% and 60%
same,%Inh,[4]; 1 µM,89% and 84%
same,%Inh,[5]; [12],85% and 61%
same,%Inh,[6]; 1 µM,86% and 72%
same,%Inh,[7]; 1 µM,22% and 15%
same,%Inh,[8]; 1 µM,11% and 0%
same,%Inh,[9]; 1 µM,54% and 38%
same,%Inh,[10],0%
